# HEK cytotox – kills HEK 293 cells; HEK 293 viability, ATP luminescence (CellTiter-Glo), 48-72 h; Potency, µM (series often up to 115 µM), hits mostly inhibitors; 6.6% of 94,000 active; also: nearly all actives have a fitted effect of over 60% in size
#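 Read-out: CellTiter-Glo ATP luminescence. Cells: HEK 293, 250 cells/well. Exposure: 48 or 72 hr, 37 degree Celsius.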
# 3T3 cytotox – cytotoxic compounds in NIH 3T3 cells | NIH 3T3 viability, CellTiter-Glo ATP luminescence, 48-72 h | Potency, µM (highest dose often 96.7 µM), most hits filed as inhibitors | 4.3% of 94,000 active; also: nearly all actives have a fitted effect of over 55% in size
#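 Cytotoxicity is measured as loss of cellular ATP: NIH 3T3 cells (400/well) are exposed to compound for 48 or 72 hr at 37 °C, then CellTiter-Glo luminescence is imaged after 10 min at room temperature.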
# hNpr1 antagonist – antagonists of human natriuretic peptide receptor Npr1; P16066; HEK293 hNpr1 GloSensor cGMP, ANP-stimulated luminescence; Potency, µM (doses to about 46.3 µM), usual class: inhibitors; 1.6% of 76,000 active; AID 1347048; calls by dose curve; also: nearly all actives have a fitted effect of over 60% in size
#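 Compound pre-incubated 30 min at room temperature on GloSensor-loaded HEK293 cells stably carrying hNpr1 and the pGS-40F cGMP biosensor. Stimulation uses hNppA at 0.1 nM final; luminescence is taken at baseline and 20 min post-agonist.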
# FLuc inh – Photinus pyralis luciferase inhibition; P08659; purified P. pyralis luciferase, luminescence, biochemical; Potency, µM (top dose mostly 115 µM), hits mostly inhibitors; 2.5% of 76,000 active; AID 1347043; also: nearly all actives have a fitted effect of over 65% in size
# Target sequence (P08659 whole entry, looked up): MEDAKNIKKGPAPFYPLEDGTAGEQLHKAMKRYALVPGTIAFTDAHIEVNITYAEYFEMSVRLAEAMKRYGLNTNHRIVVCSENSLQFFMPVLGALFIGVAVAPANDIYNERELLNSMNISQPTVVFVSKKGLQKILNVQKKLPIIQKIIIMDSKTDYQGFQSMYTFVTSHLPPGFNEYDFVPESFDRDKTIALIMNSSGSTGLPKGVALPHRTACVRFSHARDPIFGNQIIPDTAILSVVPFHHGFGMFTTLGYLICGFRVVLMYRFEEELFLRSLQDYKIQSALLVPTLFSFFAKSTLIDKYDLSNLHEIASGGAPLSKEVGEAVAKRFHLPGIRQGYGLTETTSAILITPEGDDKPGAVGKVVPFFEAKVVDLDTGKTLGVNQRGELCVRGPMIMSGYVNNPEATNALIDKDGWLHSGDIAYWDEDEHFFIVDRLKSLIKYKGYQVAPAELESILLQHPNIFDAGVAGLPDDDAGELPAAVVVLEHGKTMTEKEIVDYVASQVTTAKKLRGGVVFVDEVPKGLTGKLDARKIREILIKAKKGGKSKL
#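 Purified P. pyralis luciferase (10nM final) in 50mM Tris acetate pH 7.5, 10mM Mg acetate, 0.01% Tween-20, 0.05% BSA with 10uM D-luciferin and 10uM ATP. Compounds titrated qHTS. Luminescence imaged on CCD.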
# Hits are given with their value; . = inactive; ? = inconclusive; / = no result given. Compounds with a hit are over-represented: about 11% of the library has one in this group of screens. Unless noted, calls follow the shape of the dose curve; as a rule, active = well fitted curve in the direction sought with a large enough effect; inconclusive = small, poorly fitted or top-dose-only effect, or another doubt; inactive = no such curve, though single readings can be large; an effect the other way counts as inactive or inconclusive.
SMILES,HEK cytotox,3T3 cytotox,hNpr1 antagonist,FLuc inh
Cc1ccsc1C(=O)C1CCCN(Cc2cc(F)ccc2-n2cccn2)C1 (stereo not given),39.8µM,?,.,.
O=C(NCCc1ccccc1)c1nc2sccn2c1-c1ccc(C(F)(F)F)cc1,?,14µM,/,/
O=C(NCc1ccc(F)cc1)c1nc2sccn2c1-c1cccnc1,.,.,/,/
O=C1CC2(CCN(Cc3ccc(C(F)(F)F)cc3)CC2)Oc2ccccc2N1,45µM,?,.,.
O=C(NCc1ccccc1)C1CC(=O)N(C2CN(S(=O)(=O)c3cccc(F)c3)C2)C1 (stereo not given),.,.,/,/
COc1cc(Nc2nc(-c3ccccc3F)no2)cc(OC)c1OC,32µM,?,.,?
COCCCNC(=O)CC1CCCCN(Cc2ccccc2)C1=O (stereo not given),.,.,.,.
COc1ccc(OC)c(CN2CCNc3cc(Nc4ccccc4)ncc3C2)c1,?,35µM,.,22µM
CC(C)NC(=O)C1CCCN(c2ccnc3ccnn23)C1 (stereo not given),.,.,/,/
CC(C)c1ccc(CC(=O)N2CCCc3ncc(C(=O)NCc4ccccc4)cc32)cc1,89.1µM,89.1µM,.,.
Oc1ccccc1CN1CCOC[C@H]1c1ncc(-c2ccc(F)cc2)[nH]1,?,.,.,.
O=C(c1ccc2oc(-c3ccncc3)nc2c1)N1CCCCC1,39.8µM,?,/,/
CNC(=O)c1cc(C2CC2)nc2c1c(C1CCN([S+](=O)([O-])c3ccccc3)C1)nn2C (stereo not given),.,.,/,/
O=C(NCc1ccccc1Cl)[C@@H]1CCCN1c1nccc(Nc2ccccc2Cl)n1,.,.,/,/
CCN(CC)C(=O)c1cccc2c1CCN2C(=O)Nc1cccc(C)c1,?,?,.,.
COc1ccc(-c2cnc([C@@H]3COCCN3Cc3nc4ccccc4n3C)[nH]2)cc1,?,?,?,.
COc1cccc(C(=O)N2CCC(N3C[C@H](O)C[C@H]3C(=O)N3CC=C(c4ccccc4)CC3)CC2)c1,79µM,.,.,.
CN1CCN(Cc2ccc(-c3ccc(C(C)(C)C#N)cc3)nc2)CC1,?,?,.,.
CC(C)(C)c1ccc(-c2cc(C[C@H]3CNCC[C@H]3CC(=O)NCc3cccnc3)no2)cc1,?,20µM,.,.
Cc1ccc(CN2CC[C@H](c3nc4cc(C)ccc4o3)C2)cc1,?,?,.,45µM
Cc1noc2c(NC3CCN(C)CC3)cc(-c3ccc(Cl)cc3)nc12,35.5µM,10µM,.,.
CC(=O)N1CCC(Nc2ncccc2-c2cc(-c3ccccc3)nc3c(C)noc23)CC1,100µM,?,.,.
COc1ccccc1-c1cc2c(nc1-c1ccccc1)nc(C(=O)NCCN(C)C)n2C,?,35.5µM,?,.
COC(CNc1nc(-c2ccccn2)nc2c1c(C)nn2C)c1cccs1 (stereo not given),32µM,25µM,.,.
COc1c(C)cc(NC(=O)c2ccc(CN3CCC(O)CC3)cc2)cc1C,?,?,.,.
SMILES,HEK cytotox,3T3 cytotox,hNpr1 antagonist,FLuc inh
COc1ccccc1-c1[nH]ncc1CN1CCCN(S(=O)(=O)c2ccccc2)CCC(=O)NCC1,?,.,.,.
CCCN(C)c1nccnc1OC1CCN(C(=O)c2ccoc2)C1 (stereo not given),?,.,.,14µM
CCN1CCC(N2CCC(Oc3ccccc3-c3nc(-c4ccncc4)no3)C2)CC1 (stereo not given),12.6µM,6.31µM,.,.
O=C(Cc1c[nH]c2ncc(-c3cccnc3)cc12)Nc1ccccc1,?,25.1µM,.,.
O=C(OCc1ccccc1)N1CCOCC12CCN(Cc1ccc(F)cc1)CC2,70.8µM,?,.,.
COc1ccc(N2CCN(C(=O)Cn3c(-c4cccc(Cl)c4)nc(C)c(CCO)c3=O)CC2)cc1,44.7µM,.,.,.
CCC(=O)N1CCc2ccc(OCc3nc(C(=O)NCCOC)co3)cc2C1c1ccc(C)cc1 (stereo not given),28µM,.,.,.
CC1(C)[C@H](Cc2cc(CN3CCN(c4ccccc4)CC3)on2)C[C@@H]1NCC1CC1,89µM,?,.,.
COCCNC(=O)c1nc2nc(-c3ccccc3)c(Cl)cc2n1C,?,?,.,.
O=C(Cc1cnc[nH]1)N1Cc2ccccc2CC2(CCCN(CC3CCNCC3)C2)C1 (stereo not given),.,.,/,/
O=C(NC1CCN(c2ccnc3ccnn23)C1)c1ccc(F)cc1 (stereo not given),?,.,/,/
Cn1ncc2c(C(=O)NC3CCC3)cc(-c3ccc(C(F)(F)F)cc3)nc21,40µM,35µM,/,/
Cc1ccsc1CN1CC(Oc2ccccc2C(=O)NCc2ccccc2)C1,39.8µM,39.8µM,/,/
CC(=O)Nc1ccc(CN2CCC3(CC2)CC(=O)c2ccccc2O3)cc1,.,?,.,.
CCCC1(CO)CCCN(Cc2cc(-c3ccc(C)cc3)no2)C1 (stereo not given),?,?,.,?
COc1ccccc1Oc1ncccc1CNC(=O)c1ccccc1SC,?,.,.,32µM
COc1ccc(NC(=O)Cc2c[nH]c3ncc(-c4ccccc4)cc23)cc1OC,89.1µM,?,?,.
Cc1ccc(C(=O)NC(C(=O)N2CCCCC2)C2CCN(C(=O)C(C)C)CC2)cc1 (stereo not given),?,?,.,.
COCC(=O)N1CCCC1C(=O)N1CCC(N2Cc3cccn3C2=O)CC1 (stereo not given),.,.,/,/
CCCCc1cc(C[C@@H]2C[C@H](NC(=O)C(C)(C)C)C2(C)C)no1,71µM,?,.,?
COc1cc2c(cc1OC)CN(C(=O)C[C@@H]1CCNC[C@@H]1Cc1cc(-c3ccccc3)on1)CC2,79µM,?,.,.
COC(=O)CNC(=O)c1nc2sccn2c1-c1cccc(C(F)(F)F)c1,.,?,/,/
CCC1Oc2ccc(NS(=O)(=O)c3ccc(Cl)cc3)cc2CN(Cc2ccc(F)cc2)C1=O (stereo not given),?,14µM,.,.
COCCCn1c(=O)c(C(=O)N2CCN([S+](=O)([O-])c3cccc(OC)c3)CC2)nc2cccnc21,.,.,/,/
Cc1ccccc1NC(=O)C1CCc2nc(N3CCN(C(=O)C(C)C)CC3)sc2C1 (stereo not given),10µM,35µM,.,.
SMILES,HEK cytotox,3T3 cytotox,hNpr1 antagonist,FLuc inh
O=C(C1CCCCC1)N1CCC2(CC1)CC(N(Cc1ccc(F)cc1)C1CC1)CCO2 (stereo not given),45µM,?,.,.
CC(C)C(=O)NC1CCN(C(=O)c2ccc(-c3cccs3)cc2)CC1,71µM,?,/,/
COc1ccc(NC(=O)c2ccc3c(c2)NC(C)(COc2ccc4[nH]ccc4c2)CO3)cn1 (stereo not given),?,?,.,.
Cc1cc(CN2CCOc3c(O)cc(-c4ccccc4C)cc3C2)on1,?,?,.,.
O=C(COc1ccc(-c2nnc3n2CCCC3)cc1)Nc1ccc(Cl)cc1,.,.,.,.
CCC1Oc2ccc(NC(=O)Cc3ccc(OC)cc3)cc2CN(Cc2ccc(OC)cc2)C1=O (stereo not given),?,?,.,.
Cc1nn(-c2ccccc2)c2c1C(C(C)C)N(C1CCN(C(=O)Nc3ccccc3)CC1)C2=O (stereo not given),.,.,/,/

# From PubChem
